This passage reports outcome results from PubChem BioAssay AID652071 (NMMLSC, 2013).

Molecules are shown by their SMILES. The source made the active and inactive calls. How the calls were made is not given here.

This assay can be described thus: V-ATPase proton transport modulators in yeast, dose response, S. cerevisiae, pHLuorin, powder set 4 (AID 652071). The settings on record: S. cerevisiae pHLuorin cytosolic pH fluorescence; series mostly up to 100 µM.
For the compound `CN1CCN(c2ccccc2NC(=O)c2cccc(C#N)c2)CC1`, the result was inactive.

As for `Cc1cccc(C(=O)Nc2ccccc2N2CCCCC2)n1`, the compound was classed as inactive.

Regarding `CN1CCN(c2ccccc2NC(=O)c2cccc(S(C)(=O)=O)c2)CC1`, the compound was classed as inactive.

In the case of `Cc1ccc(C(=O)Nc2ccccc2N2CCN(C)CC2)o1`, the outcome was inactive.

As to `CN1CCN(c2ccccc2NC(=O)c2cccc(S(=O)(=O)N(C)C)c2)CC1`, the compound was called inactive.

Regarding `CC(=O)N1CCN(c2ccccc2NC(=O)c2cccc(Cl)n2)CC1`, the compound was classed as inactive.

On to `CN1CCN(c2ccccc2NC(=O)c2cncc(Cl)n2)CC1`, for which the compound was classed as inactive.

As to `COCc1ccc(C(=O)Nc2ccccc2N2CCCCC2)o1`, the compound was called inactive.

In the case of `N#CCc1cccc(C(=O)Nc2ccccc2N2CCOCC2)c1`, the result was inactive.

On to `CN1CCN(c2ccccc2NC(=O)c2cc(C#N)ccn2)CC1`, for which the call was inactive.

Take `O=C(Nc1ccccc1N1CCCCC1)c1ccc(-c2ccccc2)o1`: the outcome was inactive.

With `NC(=O)c1ccc(C(=O)Nc2ccccc2N2CCCCC2)o1`, the result was inactive.

Turning to `NC(=O)c1cccc(C(=O)Nc2ccccc2N2CCCCC2)c1`, the outcome was inactive.

As for `CC(=O)N1CCN(c2ccccc2NC(=O)c2ccc(CN(C)C)o2)CC1`, the compound was called inactive.

On to `CN(C)S(=O)(=O)c1cccc(C(=O)Nc2ccccc2N2CCCCC2)c1`, for which the outcome was inactive.

For `CN(C)Cc1cccc(C(=O)Nc2ccccc2N2CCN(C)CC2)c1`, the outcome was inactive.

For the compound `CC(=O)N1CCN(c2ccccc2NC(=O)c2ccc(Br)o2)CC1`, the outcome was inactive.

`CN1CCN(c2ccccc2NC(=O)c2cccc(CS(C)(=O)=O)c2)CC1`: the compound was classed as inactive.

As to `CC(=O)N1CCN(c2ccccc2NC(=O)c2ccc(C(C)(C)C)o2)CC1`, the outcome was inactive.

As for `CN1CCN(c2ccccc2NC(=O)c2ccc(-c3ccccc3)o2)CC1`, the call was inactive.

Regarding `CC(=O)N1CCN(c2ccccc2NC(=O)c2ccc(Cl)o2)CC1`, the outcome was inactive.

Take `COCc1ccc(C(=O)Nc2ccccc2N2CCN(C)CC2)o1`: the compound was called inactive.

`Cc1cncc(C(=O)Nc2ccccc2N2CCCCC2)n1`: the call was inactive.

For `CN1CCN(c2ccccc2NC(=O)c2cc(C(F)(F)F)ccn2)CC1`, the result was inactive.

For the compound `O=C(Nc1ccccc1N1CCCCC1)c1cc(C(F)(F)F)ccn1`, the call was inactive.

On to `O=C(c1ccc(Cl)o1)N1CCN(c2nc3ccc(F)cc3s2)CC1`, for which the call was inactive.

Regarding `O=C(Nc1ccccc1N1CCOCC1)c1ccc(Cl)o1`, the compound was called inactive.

With `CN1CCN(c2ccccc2NC(=O)c2cnc(N)o2)CC1`, the compound was classed as inactive.

Regarding `CN1CCN(c2ccccc2NC(=O)c2cccc(C(F)(F)F)n2)CC1`, the outcome was inactive.

Turning to `O=C(Nc1ccccc1N1CCCCC1)c1cc(Cl)ccn1`, the compound was called inactive.

For the compound `Nc1cncc(C(=O)Nc2ccccc2N2CCCCC2)n1`, the call was inactive.

Turning to `Cc1ccnc(C(=O)Nc2ccccc2N2CCCCC2)c1`, the result was inactive.

Consider `CN1CCN(c2ccccc2NC(=O)c2ccc(Br)o2)CC1`, for which the compound was called inactive.

For the compound `Cc1ccnc(C(=O)Nc2ccccc2N2CCN(C)CC2)c1`, the call was inactive.
